Compound activity deposited in PubChem BioAssay by National Center for Advancing Translational Sciences (NCATS).
The list is not random: actives were taken first. Their share in the collection is about 2.4%.
D2 PAM-1: positive allosteric modulators of human D2 dopamine receptor | 340,000 tested, 0.34% active | potentiation, % at 10 µM | HEK293 T-REx D2, calcium flux, EC20 dopamine potentiation | AID 485347 | P14416;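 active = potentiation over 3 SD above the plate norm, cut at about 30% in these data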
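Primary screen. Calcium kinetics in induced HEK293 T-REx D2 cells: compound pre-addition 180 s, EC20 dopamine, 180 s more.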
D2 antagonist: antagonists of human D2 dopamine receptor; P14416; HEK293 TREx D2 cells, calcium flux, dopamine EC80; inhibition, % at 10 µM; 340,000 tested, 2% active; AID 485344; in the data active = inhibition above about 30%; inactive = below that, where a call was filed
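Tetracycline-induced HEK293 T-REx cells expressing D2 force-coupled to calcium signalling were dye-loaded, exposed to compound for 180 s, then challenged with an EC80 of dopamine; calcium flux was followed kinetically for a further 180 s.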
D2 PAM-2: positive allosteric modulators of human D2 dopamine receptor; P14416; DiscoveRx D2 beta-arrestin cells, luminescence, 90 min; 100% = 57 uM dopamine signal; potentiation, % (concentration not given with the values); 360,000 tested, 0.23% active; in the data active = potentiation above about 50%; inconclusive = mostly about 30% to 49%
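PathHunter D2 cells, attached overnight at 37 deg C, received compound in DMSO plus dopamine at EC20 (50 nM final) for 90 min at 37 deg C. Beta-arrestin recruitment was read as luminescence after 1 h with detection reagent at ambient temperature.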
D2 ag-1: agonists of human D2 dopamine receptor (beta-arrestin); DiscoveRx PathHunter D2 beta-arrestin, luminescence, 90 min; 100% = 57 uM dopamine signal; activation, % (concentration not given with the values); 360,000 tested, 0.084% active; in the data active = activation above about 40%; inconclusive = between about 15% and that limit
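Agonist mode: compounds alone added to overnight-plated D2 PathHunter cells for 90 min at 37 C, with 57 uM final dopamine (EC100) defining full response. Beta-arrestin recruitment detected by chemiluminescent reagent, read after 1 h at ambient temperature.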
D2 ag-2: agonists of human D2 dopamine receptor. P14416. HEK293 T-REx D2 cells, calcium flux agonist mode. activation, % at 2 µM. 340,000 tested, 0.53% active;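 active = activation over 3 SD above normal in the single-dose calcium agonist read, cut at about 30% in these data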
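HEK293 Trex D2 cells, tetracycline-induced, o/n 30 C 5% CO2; no-wash Ca dye, RT 30–90 min; 10-cycle baseline, 23 nl cpd added, kinetic Ca read 180 s; agonist hits = positive Ca response.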
D3 ag: confirmation of human D3 dopamine receptor agonists, beta-arrestin; AID 720506; Potency, µM (top dose mostly 76.9 µM), actives largely listed as activators; DiscoveRx D3 beta-arrestin cells, luminescence, 90 min; 2,300 tested, 4% active; shares compounds with D2 ag-2; note: nearly all actives have a fitted effect of over 70% in size
Target sequence (P35462 whole entry, looked up): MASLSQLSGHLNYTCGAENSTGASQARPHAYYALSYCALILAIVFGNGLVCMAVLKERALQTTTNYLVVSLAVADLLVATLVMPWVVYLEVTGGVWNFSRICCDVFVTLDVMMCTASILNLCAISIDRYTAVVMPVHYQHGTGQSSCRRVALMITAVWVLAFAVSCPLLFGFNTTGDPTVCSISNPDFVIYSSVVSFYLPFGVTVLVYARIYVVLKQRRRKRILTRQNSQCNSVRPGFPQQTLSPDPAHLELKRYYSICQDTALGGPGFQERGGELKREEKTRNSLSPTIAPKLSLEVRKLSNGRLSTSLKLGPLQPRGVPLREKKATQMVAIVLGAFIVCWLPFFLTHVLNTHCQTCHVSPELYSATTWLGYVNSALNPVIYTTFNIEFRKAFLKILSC
D2 ag-3: activates human D2 dopamine receptor in D3 counterscreen. Potency, µM (highest dose often 76.9 µM), hits mostly activators. 2,300 tested, 5.9% active. DiscoveRx PathHunter D2 beta-arrestin, luminescence, 90 min; response scale: percent relative to full dopamine signal. shares compounds with D2 ag-2; note: nearly all actives have a fitted effect of over 70% in size
Large screens that a line does not name were inactive (follow-up assays come after a bar, where shown). Unless noted, calls come from the whole dose curve; as a rule, active = well fitted activation curve with a large enough effect; inconclusive = small, poorly fitted or top-dose-only effect; inactive = flat fitted curve, though single readings scatter.

O=c1oc(-c2ccco2)nc2c1cnn2-c1ccccc1	none
Cc1cccc(OCCn2nnc3sc4c(c3c2=O)CCCC4)c1	none (no result: D2 antagonist, D2 PAM-2, D2 ag-1)
COc1ccc(S(=O)(=O)N2CCC(N3CCN(c4ccccc4OC)CC3)CC2)cc1	D2 ag-2 37 | D3 ag inactive | D2 ag-3 inactive
Oc1ccccc1CN1CCCC(N2CCN(c3cccc(C(F)(F)F)c3)CC2)C1 (stereo unspecified)	none
COc1ccc(C)cc1NC(=O)c1ccc(CN2CCc3ccccc3C2)cc1	none
COc1ccc(NS(=O)(=O)c2cccc(C(=O)N3CCC3)c2)cc1	none | D3 ag inactive | D2 ag-3 inactive
CN1CCN(c2oc(/C=C/c3ccc(F)cc3)nc2C#N)CC1	none (no result: D2 antagonist, D2 PAM-2, D2 ag-1)
O=C1C2CCCN2C(=O)N1CCCCN1CCN(c2ccccc2)CC1 (stereo unspecified)	D2 antagonist 61.9, D2 ag-1 inconclusive, D2 ag-2 85.7 | D3 ag inconclusive | D2 ag-3 inconclusive
COc1cc(/C=N/Nc2cc(C)nc(NS(=O)(=O)c3ccc(C)cc3)n2)ccc1O	none
O=C(NCC(c1ccco1)N1CCN(c2ccccc2F)CC1)c1ccco1 (stereo unspecified)	D2 antagonist 54, D2 ag-1 inconclusive, D2 ag-2 32 | D3 ag inconclusive | D2 ag-3 inconclusive
O=C(CCc1nnc2n(Cc3ccc(F)cc3)c(=O)c3ccccc3n12)N1CCN(c2ccccn2)CC1	D2 ag-2 53 | D3 ag inactive | D2 ag-3 inactive
O=C(O)Cc1sc(N/N=C\c2ccncc2)nc1-c1ccccc1	D2 ag-1 inconclusive | D3 ag inconclusive | D2 ag-3 inactive
COc1ccc2sc(-c3ccccc3OC)c(-c3ccc(OC)c(F)c3)c2c1	D2 ag-2 47.7 | D3 ag inactive | D2 ag-3 inactive
Cn1ncc(C(=O)N2CCN(c3ccc(F)cc3)CC2)c1C1CCN(C(=O)OC(C)(C)C)CC1	none (no result: D2 antagonist, D2 PAM-2, D2 ag-1)
O=C(Cn1cc(S(=O)(=O)Cc2ccc(F)cc2)c2ccccc21)NCCc1ccccc1	none (no result: D2 antagonist, D2 PAM-2, D2 ag-1)
CCOc1ccc(NC(=O)NCCN2CCN(c3ccccc3F)CC2)cc1	D2 antagonist 78.8, D2 ag-1 inconclusive, D2 ag-2 77.2 | D3 ag inconclusive | D2 ag-3 inconclusive
CN(C)S(=O)(=O)n1cnc([C@@H]2[C@@H]3C(=O)OC[C@@H]3C[C@]23N=CN(Cc2ccccc2)C3=O)c1	D2 antagonist 30.9 | D3 ag inactive | D2 ag-3 inactive
Cn1ccc(C(=O)Nc2ccc3c(c2)OCCO3)n1	none | D3 ag inactive | D2 ag-3 inactive
COC(=O)c1[nH]c2cc(C)ccc2c1NC(=O)CN1CCN(C(=O)c2ccco2)CC1	none (no result: D2 PAM-1, D2 antagonist, D2 ag-2) | D3 ag inactive | D2 ag-3 inactive
Cc1ccc(NC(=O)CC(NC(=O)c2ccccc2Cl)c2ccccc2)nc1 (stereo unspecified)	none | D3 ag inactive | D2 ag-3 inactive
COc1ccc(CNC(=O)CSc2nc(SC)ns2)cc1	none | D3 ag inactive | D2 ag-3 inactive
CCCn1c(-c2ccc(OC)cc2)nc2ccccc21	none | D3 ag inactive | D2 ag-3 inconclusive
NC(=O)c1cccc([N+](=O)[O-])c1	none
CCn1c(=O)c2sccc2n2c(CCCC(=O)N3CCN(c4ccc(OC)cc4)CC3)nnc12	none (no result: D2 antagonist, D2 PAM-2, D2 ag-1)
OC(c1cc(-c2ccc(C(F)(F)F)cc2)nc(C(F)(F)F)c1)C1CCCCN1 (stereo unspecified)	D2 ag-1 inconclusive | D3 ag inconclusive | D2 ag-3 inconclusive
CCCN(CCC)CCCNC(=O)CC1Nc2ccccc2NC1=O (stereo unspecified)	D2 ag-2 51 | D3 ag inactive | D2 ag-3 inactive
Cc1ccc(OCC(=O)Nc2ccc3nc(SCC(=O)N4CCOCC4)sc3c2)cc1C	none (no result: D2 antagonist, D2 PAM-2, D2 ag-1)
O=C(NCCCN1CCN(c2ccccc2F)CC1)C1CCN(S(=O)(=O)c2cccs2)CC1	D2 antagonist 74.7, D2 ag-1 inconclusive, D2 ag-2 70.2 | D3 ag inconclusive | D2 ag-3 10µM
O=C(COc1cccnc1[N+](=O)[O-])Nc1ccc(F)cc1	none (no result: D2 PAM-1, D2 antagonist, D2 ag-2)
